# In the supplement of paper PMC10849652:
# The full data set covers some 7,900 targets. This sample favours those with a hit. About 0.6% of all pairs of compound and target were hits. Unmarked numbers belong to inactive results.
# What was measured:
# Assay in all cases: log2 fold change, soluble protein after heating vs DMSO (PISA); higher = thermal stabilisation; K562 cells, 10 uM, 30 min; active = over 0.2 and 3.5 SD of the protein, either way, in both replicates (recomputed)
# [1] = compound: CS(=O)(=O)c1ccc(-c2cnc(N)c(C(=O)Nc3ccccc3)n2)cc1
# Method in brief: (§1)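 Quantification of soluble protein used TMTpro 16plex LC-MS/MS, with channel sums equalised. Samples were the supernatant after 21,000xg for 90 min of pooled aliquots from K562 cells (2×10^6 cells/mL) treated with 10 μM compound for 30 min, heated for 3 min over 48°C-58°C, and extracted in PBS with 0.5% NP-40 at 4°C. Values, from duplicates, describe thermal stability against control samples on a log2 fold-change scale.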
# [2] = compound: C[C@@H](Oc1cc(-c2cnn(C3CCNCC3)c2)cnc1N)c1c(Cl)ccc(F)c1Cl [crizotinib]
# Method in brief: as §1
# [3] = compound: C[C@@H]1COCCN1C2=NC(=NC(=C2)C3(CC3)S(=O)(=O)C)C4=C5C=CNC5=CC=C4
# Method in brief: as §1
# [4] = compound: C[C@H](C1=CC=C(C=C1)C(=O)NC2=C3C=CNC3=NC=C2)N
# Method in brief: as §1
# [5] = compound: C[C@H](Nc1ncnc2nc[nH]c12)c1cc2cccc(Cl)c2c(=O)n1-c1ccccc1 [duvelisib]
# Method in brief: as §1
# [6] = compound: Cc1cc(Nc2cc(CN3CCOCC3)c3nc(C)c(Cc4ccc(Cl)cc4F)n3n2)n[nH]1 [gandotinib]
# Method in brief: as §1
# [7] = compound: Cc1cc(Nc2cc(N3CCN(C)CC3)nc(Sc3ccc(NC(=O)C4CC4)cc3)n2)n[nH]1 [tozasertib]
# Method in brief: as §1
# [8] = compound: Cc1cc(SCc2sc(-c3ccc(C(F)(F)F)cc3)nc2C)ccc1OCC(=O)O
# Method in brief: as §1
# [9] = compound: Cc1ccc(-n2nc(C(C)(C)C)cc2NC(=O)Nc2ccc(OCCN3CCOCC3)c3ccccc23)cc1 [doramapimod]
# Method in brief: as §1
# [10] = compound: Cc1ccc(C(=O)N(CCCN)[C@@H](c2nc3cc(Cl)ccc3c(=O)n2Cc2ccccc2)C(C)C)cc1 [ispinesib]
# Method in brief: as §1
# [11] = compound: Cc1ccc(NC(=O)c2ccc(CN3CC[C@H](N(C)C)C3)c(C(F)(F)F)c2)cc1Nc1nccc(-c2cncnc2)n1 [bafetinib]
# Method in brief: as §1
# [12] = compound: Cc1cccc(CC(=O)N2CCc3c2ccc(-c2cn(C)c4ncnc(N)c24)c3F)n1
# Method in brief: as §1
# [13] = compound: Cc1cn(-c2cc(NC(=O)c3ccc(C)c(Nc4nccc(-c5cccnc5)n4)c3)cc(C(F)(F)F)c2)cn1 [nilotinib]
# Method in brief: as §1
# [14] = compound: Cc1nc(Nc2n[nH]c3c2CN(C(=O)N[C@H](CN(C)C)c2ccccc2)C3(C)C)c2sccc2n1
# Method in brief: as §1
# [15] = compound: Cc1nc(Nc2ncc(C(=O)Nc3c(C)cccc3Cl)s2)cc(N2CCN(CCO)CC2)n1 [dasatinib]
# Method in brief: as §1
# [16] = compound: Cc1ncc(-c2ccnc(Nc3ccc(S(C)(=O)=O)cc3)n2)n1C(C)C
# Method in brief: as §1
# [17] = compound: Cn1cc(-c2ccc3c(c2)CCN3C(=O)Cc2cccc(C(F)(F)F)c2)c2c(N)ncnc21
# Method in brief: as §1
# [18] = compound: Cn1cc(-c2ccc3nnc(C(F)(F)c4ccc5ncccc5c4)n3n2)cn1
# Method in brief: as §1
# [19] = compound: Cn1cncc1[C@@](N)(c1ccc(Cl)cc1)c1ccc2c(c1)c(-c1cccc(Cl)c1)cc(=O)n2C [tipifarnib]
# Method in brief: as §1
# [20] = compound: FC(F)(F)c1ccc(/C=C/c2nc(COc3ccc(CCCCn4ccnn4)cc3)co2)cc1 [mubritinib]
# Method in brief: as §1
# Sequence of UniProt Q9Y3I1 (Q9Y3I1 whole entry, looked up): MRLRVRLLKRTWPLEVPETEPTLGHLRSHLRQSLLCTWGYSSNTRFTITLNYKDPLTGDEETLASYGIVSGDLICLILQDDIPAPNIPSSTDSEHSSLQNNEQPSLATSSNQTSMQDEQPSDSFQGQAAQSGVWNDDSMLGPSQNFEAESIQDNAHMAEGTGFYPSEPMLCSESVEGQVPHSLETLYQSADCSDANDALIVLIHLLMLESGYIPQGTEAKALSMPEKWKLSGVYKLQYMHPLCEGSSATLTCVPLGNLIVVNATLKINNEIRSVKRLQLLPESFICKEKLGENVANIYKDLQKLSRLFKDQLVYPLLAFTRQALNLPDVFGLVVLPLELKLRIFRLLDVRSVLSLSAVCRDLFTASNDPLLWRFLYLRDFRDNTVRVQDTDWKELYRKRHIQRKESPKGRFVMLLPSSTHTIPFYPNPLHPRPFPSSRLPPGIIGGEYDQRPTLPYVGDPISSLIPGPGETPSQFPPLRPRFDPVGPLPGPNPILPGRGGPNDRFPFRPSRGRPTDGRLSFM
# Sequence of UniProt P85037 (P85037 whole entry, looked up): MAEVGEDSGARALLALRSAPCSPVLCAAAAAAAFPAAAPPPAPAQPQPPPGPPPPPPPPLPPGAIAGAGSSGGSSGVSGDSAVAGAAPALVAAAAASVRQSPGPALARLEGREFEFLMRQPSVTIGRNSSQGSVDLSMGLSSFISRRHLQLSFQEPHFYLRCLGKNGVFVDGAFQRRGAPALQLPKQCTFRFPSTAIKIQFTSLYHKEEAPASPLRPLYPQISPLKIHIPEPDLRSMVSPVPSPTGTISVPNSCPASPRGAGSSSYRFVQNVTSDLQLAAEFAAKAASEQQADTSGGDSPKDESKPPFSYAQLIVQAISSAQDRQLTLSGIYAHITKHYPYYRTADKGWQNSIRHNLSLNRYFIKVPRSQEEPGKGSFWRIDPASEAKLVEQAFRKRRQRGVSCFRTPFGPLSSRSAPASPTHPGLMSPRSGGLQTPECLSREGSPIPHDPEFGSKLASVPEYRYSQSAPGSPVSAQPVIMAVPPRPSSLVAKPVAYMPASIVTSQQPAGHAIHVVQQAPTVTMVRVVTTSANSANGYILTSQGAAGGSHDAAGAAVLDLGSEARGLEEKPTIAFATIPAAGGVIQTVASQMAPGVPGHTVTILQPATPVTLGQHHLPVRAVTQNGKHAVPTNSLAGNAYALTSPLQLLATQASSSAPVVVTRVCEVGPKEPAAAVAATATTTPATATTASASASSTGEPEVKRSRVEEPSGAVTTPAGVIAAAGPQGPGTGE
# Sequence of UniProt Q5JWF2 (Q5JWF2 whole entry, looked up): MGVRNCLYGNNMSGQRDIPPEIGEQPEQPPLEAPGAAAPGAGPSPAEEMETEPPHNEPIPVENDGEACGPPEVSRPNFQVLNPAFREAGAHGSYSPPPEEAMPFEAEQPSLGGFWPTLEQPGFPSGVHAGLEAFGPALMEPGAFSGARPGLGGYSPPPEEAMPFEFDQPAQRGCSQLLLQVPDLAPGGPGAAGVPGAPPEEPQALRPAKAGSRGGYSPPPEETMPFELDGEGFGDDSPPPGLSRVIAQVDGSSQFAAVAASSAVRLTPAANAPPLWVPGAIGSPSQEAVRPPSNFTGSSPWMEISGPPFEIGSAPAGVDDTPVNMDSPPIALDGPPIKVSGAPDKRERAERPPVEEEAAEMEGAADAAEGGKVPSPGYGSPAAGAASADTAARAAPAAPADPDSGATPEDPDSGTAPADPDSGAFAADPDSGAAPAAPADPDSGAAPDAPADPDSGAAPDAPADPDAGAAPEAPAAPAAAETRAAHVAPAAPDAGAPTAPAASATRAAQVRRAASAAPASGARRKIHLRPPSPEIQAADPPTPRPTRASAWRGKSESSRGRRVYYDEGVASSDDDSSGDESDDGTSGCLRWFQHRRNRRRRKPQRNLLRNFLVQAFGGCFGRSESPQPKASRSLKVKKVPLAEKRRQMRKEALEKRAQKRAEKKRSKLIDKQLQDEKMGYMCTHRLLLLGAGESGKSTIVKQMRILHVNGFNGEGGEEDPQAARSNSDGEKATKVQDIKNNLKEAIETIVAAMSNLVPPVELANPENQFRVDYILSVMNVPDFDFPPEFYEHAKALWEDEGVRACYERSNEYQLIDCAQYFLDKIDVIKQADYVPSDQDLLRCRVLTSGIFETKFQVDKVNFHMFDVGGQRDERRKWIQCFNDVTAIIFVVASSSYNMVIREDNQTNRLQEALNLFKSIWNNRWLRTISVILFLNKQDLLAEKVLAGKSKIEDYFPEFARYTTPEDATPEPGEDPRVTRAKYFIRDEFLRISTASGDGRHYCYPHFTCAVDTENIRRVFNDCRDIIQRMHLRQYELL
# Sequence of UniProt Q13547 (Q13547 whole entry, looked up): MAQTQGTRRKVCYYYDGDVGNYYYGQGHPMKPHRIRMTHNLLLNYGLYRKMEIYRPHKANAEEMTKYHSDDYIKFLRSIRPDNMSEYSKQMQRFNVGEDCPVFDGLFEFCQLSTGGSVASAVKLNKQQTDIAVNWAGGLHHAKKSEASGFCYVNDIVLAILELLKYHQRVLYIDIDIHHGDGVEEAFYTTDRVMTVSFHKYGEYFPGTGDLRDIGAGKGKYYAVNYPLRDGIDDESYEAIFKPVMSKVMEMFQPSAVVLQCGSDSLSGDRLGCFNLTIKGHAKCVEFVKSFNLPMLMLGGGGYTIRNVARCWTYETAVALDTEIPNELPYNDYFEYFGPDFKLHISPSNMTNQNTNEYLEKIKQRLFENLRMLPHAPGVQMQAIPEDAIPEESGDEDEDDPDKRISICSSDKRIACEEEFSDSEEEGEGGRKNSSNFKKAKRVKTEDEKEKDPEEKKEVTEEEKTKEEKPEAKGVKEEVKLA
# Sequence of UniProt P31150 (P31150 whole entry, looked up): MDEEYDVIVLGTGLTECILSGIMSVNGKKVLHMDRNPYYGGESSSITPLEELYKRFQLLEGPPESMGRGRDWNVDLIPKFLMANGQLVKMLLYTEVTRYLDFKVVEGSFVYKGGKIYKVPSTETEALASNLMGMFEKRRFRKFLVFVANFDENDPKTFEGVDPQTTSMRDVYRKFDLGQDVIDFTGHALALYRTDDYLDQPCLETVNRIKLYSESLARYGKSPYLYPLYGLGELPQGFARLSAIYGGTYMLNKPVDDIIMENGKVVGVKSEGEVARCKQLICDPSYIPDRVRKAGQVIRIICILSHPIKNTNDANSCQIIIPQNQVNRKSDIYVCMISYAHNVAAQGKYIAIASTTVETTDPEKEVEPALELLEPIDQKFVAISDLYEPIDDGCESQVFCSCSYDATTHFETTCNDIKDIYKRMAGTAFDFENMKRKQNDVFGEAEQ
# Sequence of UniProt Q6P3S6 (Q6P3S6 whole entry, looked up): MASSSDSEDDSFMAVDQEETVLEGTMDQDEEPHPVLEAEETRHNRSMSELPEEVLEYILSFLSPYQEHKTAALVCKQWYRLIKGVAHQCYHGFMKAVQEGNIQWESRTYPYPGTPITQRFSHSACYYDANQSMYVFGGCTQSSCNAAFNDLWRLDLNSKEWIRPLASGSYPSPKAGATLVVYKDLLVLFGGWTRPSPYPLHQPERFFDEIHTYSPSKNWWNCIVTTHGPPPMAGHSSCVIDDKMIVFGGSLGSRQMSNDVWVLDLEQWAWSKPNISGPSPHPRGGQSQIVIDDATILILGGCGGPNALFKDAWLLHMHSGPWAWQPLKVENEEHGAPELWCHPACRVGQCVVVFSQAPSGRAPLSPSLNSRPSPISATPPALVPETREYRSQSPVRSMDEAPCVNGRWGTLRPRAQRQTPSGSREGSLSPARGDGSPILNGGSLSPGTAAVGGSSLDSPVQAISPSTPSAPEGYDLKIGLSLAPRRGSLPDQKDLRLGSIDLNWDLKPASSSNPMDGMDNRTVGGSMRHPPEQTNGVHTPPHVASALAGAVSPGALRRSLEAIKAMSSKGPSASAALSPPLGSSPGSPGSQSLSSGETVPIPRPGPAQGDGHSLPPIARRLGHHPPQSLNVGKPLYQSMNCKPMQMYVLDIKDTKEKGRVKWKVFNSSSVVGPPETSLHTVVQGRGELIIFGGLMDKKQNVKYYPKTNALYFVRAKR
# Sequence of UniProt P62879 (P62879 whole entry, looked up): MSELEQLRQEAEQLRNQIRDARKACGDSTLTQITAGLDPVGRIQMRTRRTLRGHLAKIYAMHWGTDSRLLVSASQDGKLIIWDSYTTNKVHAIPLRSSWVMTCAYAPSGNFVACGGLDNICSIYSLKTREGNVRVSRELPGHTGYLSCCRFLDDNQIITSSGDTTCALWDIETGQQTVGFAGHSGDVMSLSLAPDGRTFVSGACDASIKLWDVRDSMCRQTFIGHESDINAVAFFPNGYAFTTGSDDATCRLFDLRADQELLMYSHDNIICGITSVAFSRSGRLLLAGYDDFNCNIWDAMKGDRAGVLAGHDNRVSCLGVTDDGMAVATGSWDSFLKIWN
# Sequence of UniProt P30519 (P30519 whole entry, looked up): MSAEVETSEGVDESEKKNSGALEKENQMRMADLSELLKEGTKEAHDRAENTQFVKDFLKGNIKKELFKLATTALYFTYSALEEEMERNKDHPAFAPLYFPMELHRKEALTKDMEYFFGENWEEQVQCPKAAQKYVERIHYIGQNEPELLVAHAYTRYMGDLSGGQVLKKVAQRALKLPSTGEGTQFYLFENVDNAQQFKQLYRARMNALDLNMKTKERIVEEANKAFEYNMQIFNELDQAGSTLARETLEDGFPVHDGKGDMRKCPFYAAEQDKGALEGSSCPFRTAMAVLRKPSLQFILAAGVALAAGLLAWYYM
# Sequence of UniProt P0CL80 (P0CL80 whole entry, looked up): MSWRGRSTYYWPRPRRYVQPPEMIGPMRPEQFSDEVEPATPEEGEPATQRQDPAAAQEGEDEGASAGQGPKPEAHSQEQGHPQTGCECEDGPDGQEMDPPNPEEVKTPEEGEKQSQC
# Sequence of UniProt O00165 (O00165 whole entry, looked up): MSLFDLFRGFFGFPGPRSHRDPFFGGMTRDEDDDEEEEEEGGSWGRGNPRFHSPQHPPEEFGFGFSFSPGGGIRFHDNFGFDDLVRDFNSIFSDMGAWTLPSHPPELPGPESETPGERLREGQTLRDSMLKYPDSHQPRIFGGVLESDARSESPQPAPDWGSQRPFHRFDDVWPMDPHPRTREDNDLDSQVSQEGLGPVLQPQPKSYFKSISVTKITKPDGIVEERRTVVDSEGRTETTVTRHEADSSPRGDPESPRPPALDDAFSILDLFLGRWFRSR
Target,log2 fold change [1],log2 fold change [2],log2 fold change [3],log2 fold change [4],log2 fold change [5],log2 fold change [6],log2 fold change [7],log2 fold change [8],log2 fold change [9],log2 fold change [10],log2 fold change [11],log2 fold change [12],log2 fold change [13],log2 fold change [14],log2 fold change [15],log2 fold change [16],log2 fold change [17],log2 fold change [18],log2 fold change [19],log2 fold change [20]
FBXO42 (UniProt Q6P3S6),0.077,0.4 (active),0.127,-0.064,0.076,-0.022,0.105,0.063,0.01,-0.015,-0.014,-0.006,-0.006,0.028,-0.036,-0.026,0.137,-0.007,0.006,0.059
HIST2H3A (UniProt Q71DI3),-0.106,-0.327,-0.204,0.399,-0.359,-0.014,0.106,-0.031,0.098,-0.081,0.198,-0.183,-0.054,-0.068,0.215,-0.032,-0.258,-0.054,0.031,-0.037
GAGE12F (UniProt P0CL80),0.019,0.034,0.092,0.081,0.039,0.072,0.006,0.03,0.043,0.009,-0.092,-0.284 (active),0.052,-0.085,0.009,-0.015,-0.004,-0.035,0.053,0.085
HAX1 (UniProt O00165),0.02,-0.235,-0.043,0.16,-0.062,-0.174,-0.071,0.014,0.035,-0.59 (active),-0.103,0.029,-0.113,-0.174,-0.044,0.069,-0.028,-0.068,-0.112,0.001
FBXO7 (UniProt Q9Y3I1),0.038,0.041,0.061,-0.023,0.015,-0.194,-0.018,0.083,-0.029,0.098,-0.026,-0.006,0.003,0.059,-0.102,0,0.065,-0.002,0.072,0.07
GNAS (UniProt Q5JWF2),0.049,0.047,0.039,-0.031,0.07,-0.034,-0.026,0.003,0.007,-0.141,0.129,-0.001,0.103,-0.02,0.064,0.005,0.029,0.031,0.005,-0.035
GDI1 (UniProt P31150),0.018,0.026,0.061,-0.054,0.014,-0.049,0.004,-0.009,-0.027,0.084,0.002,0.024,0.001,0.017,-0.053,-0.024,0.035,0.01,-0.06,0.062
IGF2BP2 (UniProt Q9Y6M1),0.009,-0.062,-0.186,0.531 (active),-0.161,0.139,0.012,0.158,0.288,-0.182,0.121,0.004,-0.058,-0.018,0.038,-0.039,-0.228,-0.191,0.069,-0.071
GNB2 (UniProt P62879),0.084,0.134,0.024,-0.13,0.046,-0.095,0.017,0,0.009,0.062,0.12,-0.002,0.077,-0.018,0.057,-0.012,0.028,-0.032,0.003,-0.028
FOXK1 (UniProt P85037),-1.1 (active),0.336,0.897,-0.482,0.582,-1.34 (active),0.127,-0.148,-0.126,0.373,0.03,0.052,0.487,-0.816,0.128,-1.19 (active),0.312,0.184,0.008,0.03
FNTA (UniProt P49354),0.073,0.069,0.077,-0.005,0.014,0.057,-0.017,-0.014,-0.043,0.06,-0.024,-0.009,-0.002,0.104,0.165,0.019,0.036,0.091,0.429 (active),0.013
HDAC1 (UniProt Q13547),0.011,0.084,0.001,0.115,0.045,-0.02,-0.033,0.06,-0.018,0.038,0.306,-0.046,-0.023,-0.021,-0.091,-0.055,-0.002,-0.009,-0.078,-0.025
GABARAPL2 (UniProt P60520),0.081,-0.178,0.036,0.006,0.053,0.039,0.031,0.005,-0.073,-0.151,-0.168,0.096,-0.015,-0.028,-0.014,-0.004,0.046,0.279,-0.003,0.03
IFI30 (UniProt P13284),0.013,-0.011,-0.083,-0.02,-0.129,0.042,0.027,0.035,-0.044,0.002,-0.41 (active),0.007,0.068,0.015,0.016,-0.049,0.097,0.002,0.04,0.044
HECTD1 (UniProt Q9ULT8),-0.034,0.084,0.129,0.072,-0.091,-0.062,0.002,0.06,-0.062,-0.126,0.025,0.029,-0.111,-0.141,-0.104,-0.022,-0.058,-0.032,-0.088,-0.144
HMOX2 (UniProt P30519),0.07,-0.03,0.022,0.008,0.011,0.017,-0.007,0.041,0.062,-0.028,0.006,0.048,0.002,-0.08,-0.141,-0.006,0.067,0.003,0.27 (active),0.062
